Values without a mark were called inactive. Activity calls are given as the source filed them.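 How the source made its calls: active means IC50, the dose giving half inhibition, at or below 10 µM; inactive means IC50 above 10 µM.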

A short description of the assay: DNA CAG repeat dye-complex inhibitors – biochemical, fluorescence, 5'CAG/3'GTC DNA, powders, MedChem round 1, counter-screen for r(CAG) RNA repeat binder project, late-stage follow-up (AID 743498). Particulars: DNA d(CAG) repeat TO-PRO-1 dye displacement. In general terms: The purpose of a counterscreen is to sort out artefacts and off-target activity.
As to `CCN(CC)C(=O)/C=C/c1cn(-c2ccccc2)nc1-c1ccccc1`, the IC50 is > 29.9 µM.

With `COc1ccc(-c2nn(-c3ccccc3)cc2/C=C/C(=O)Nc2cccc(NC(C)=O)c2)cc1OC`, the IC50 was > 29.9 µM. Regarding `CCN(c1ccccc1)S(=O)(=O)c1ccc(NC(=O)c2oc3ccc(F)cc3c2C)cc1`, the IC50 is > 29.9 µM. Consider `CCN1CCN(C(=O)/C=C/c2cn(-c3ccccc3)nc2-c2ccccc2)CC1`, for which the IC50 was > 29.9 µM. As for `CNC(=O)Cc1ccc(NC(=O)/C=C/c2cn(-c3ccccc3)nc2-c2ccc(F)cc2)cc1`, the IC50 was > 29.9 µM. The same measure for `O=C(/C=C/c1cn(-c2ccccc2)nc1-c1ccccc1)NCCc1c[nH]c2ccccc12`: > 29.9 µM; for `O=C(/C=C/c1cn(-c2ccccc2)nc1-c1ccc2ccccc2c1)Nc1ccc(C(=O)O)cc1`: 3.53 µM (active); for `N#C/C(=C/c1cn(-c2ccccc2)nc1-c1cccnc1)C(=O)Nc1ccc(C(=O)O)cc1`: 28.6 µM. Then `COc1ccc(NC(=O)/C=C/c2cn(-c3ccccc3)nc2-c2ccc(OC)cc2)cc1`, with > 29.9 µM; and `N#C/C(=C/c1cn(Cc2ccccc2)nc1-c1cccnc1)C(=O)Nc1ccc(C(=O)O)cc1`, with > 29.9 µM; and `CN(C)CCCNC(=O)/C=C/c1cn(-c2ccccc2)nc1-c1ccccc1`, with > 29.9 µM. The same measure for `NC(=O)c1cc(NC(=O)/C=C/c2cn(-c3ccccc3)nc2-c2ccc(F)cc2)c(F)cc1F`: > 29.9 µM; for `Cc1c(C(=O)Nc2ccc(S(=O)(=O)N(C)Cc3ccccc3)cc2)oc2ccc(F)cc12`: > 29.9 µM; for `CN1C(=O)/C(=C/c2cn(-c3ccccc3)nc2-c2ccccc2)c2ccccc21`: > 29.9 µM.

Regarding `O=C(/C=C/c1cn(-c2ccccc2)nc1-c1ccccc1)NCCO`, the IC50 is > 29.9 µM.

For the molecule `O=C(/C=C/c1cn(-c2ccccc2)nc1-c1ccccc1)NCc1ccccc1`, the IC50 was > 29.9 µM. In the case of `CS(=O)(=O)Nc1cc(NC(=O)/C=C/c2cn(-c3ccccc3)nc2-c2ccccc2)ccc1F`, the IC50 was 12.2 µM. The same measure for `O=C(/C=C/c1cn(-c2ccccc2)nc1-c1ccccc1)N1CCN(CC(=O)N2CCCC2)CC1`: > 29.9 µM. The same measure for `Cc1ccc(-c2nn(-c3ccccc3)cc2/C=C/C(=O)Nc2cccc(S(N)(=O)=O)c2)cc1`: > 29.9 µM.

By IC50 is commonly meant the point on the concentration scale where inhibition reaches its midpoint.

Values taken from PubChem BioAssay AID743498 (The Scripps Research Institute Molecular Screening Center, 2014).
